Active and inactive are the calls of the source. How the source made its calls: active means hit-call score of the fitted dose curve at least 0.9, where 1 is the maximum; inactive means score below 0.9.

As usually defined, the AC50 is the concentration at which the activity in the assay is half-maximal.

Read-out in the assay: Peroxisomal acyl-coenzyme A oxidase 1 (ACOX1) gene, ACOX1 (gene 51)
Nature of the assay: LTEA_HepaRG_ACOX1: Life Technologies and Expression Analysis (LTEA) Assay for Peroxisomal acyl-coenzyme A oxidase 1 (ACOX1) gene using HepaRG (AID 2283467). To be noted: mRNA level, 48 h; actives raise or lower the signal. The procedure: LTEA_HepaRG is a cell based, multiplexed-readout assay that uses HepaRG, a human liver cell line, with measurements taken at 48 hours after chemical dosing on a 96-well plate.LTEA_HepaRG_ACOX1 is one of 102 assay component(s) measured in the LTEA HepaRG cell culture assay. It is a marker of Steatosis.Data from the assay component LTEA_HepaRG_ACOX1 was analyzed into 1 endpoint. This assay endpoint, LTEA_HepaRG_ACOX1, was analyzed with bidirectional fitting relative to DMSO as the negative control and baseline of activity. Using a type of inducible reporter, measures of mRNA induction for gain or loss-of-signal activity can be used to understand regulation of transcription factor activity. To generalize the intended target to other relatable targets, this assay endpoint is annotated to the oxidase intended target family, where the subfamily is steatosis.
A total of 1060 chemcials from the ToxCast library were tested in eight-point concentration-response experiments. Cell culture and cytotoxicity assays were conducted at Thermo Fisher Scientific's Custom Services facility (Madison, WI). A single lot of human HepaRG cells (Thermo Fisher Scientific, Frederick, MD) was used for the cell culture experiments. 96-well format collagen type I coated plates of human HepaRG cells were prepared using established methods. Briefly, cryopreserved HepaRG cells were thawed, plated at a density of approximately 100,000 cells/well in HepaRG Thaw, Plate, and General Purpose media (HPRG770, Thermo Fisher Scientific), and incubated for 48 hours. 0.5% DMSO was selected as vehicle control to balance the requisite need of DMSO in HepaRG cultures to maintain differentiation (for example, baseline metabolism, proportions of hepatocytes vs. cholangiocytes), while enabling further hepatic receptor pathway activation (for example, PXR and CAR) in response to chemical exposure. 48 hours after plating, the culture medium was replaced with HepaRG Serum-Free Incudtion Media. Cells were exposed to each test chemical in duplicate and maintained in CO2 incubators for another 48 hours. Chemical plates were thawed to room temperature and 200x concentrations of treatment groups were prepared. 8-point conentration-reponse curves were made with the highest exposure at 100 uM, followed by half-log dilutions, all in 0.5% DMSO. Each test plate contained variouse controls, induction positive controls (1mM phenobarbital), cytotoxicity positive controls ([…] aflatoxin B1), vehicle controls (0.5% DMSO), and total lysis controls (0.5% DMSO). Cell morphology images were taken using an Essen IncuCyte FLR automated microscope, with six 96-well plates imaged in about 24 minutes. Images were captured and exported and JPEG files. Spent culture media was transfered to black-well plates for the LDH assay, and remaining media was sorted at -80 C for later use. Cells were treated with RLT buffer and frozen until shipped for gene expression analysis. Total RNA was isolated from the cell suspension in 75 uL of Buffer RLT (Qiagen, Germantown, MD 20874) by Quintiles/Expression Analysis (Durham, NC) using a custom isolation procedure. Total RNA from each plate well was transferred to a preamplification plate. Fluidigm's 96.96 Dynamic ArrayTM (Fluidigm, Amsterdam, the Netherlands) technology was used for gene expression analyses by quantitative reverse transcription polymerase chain reaction (qRT-PCR, performed by Quintiles/Expression Analysis, Durham, NC)89. Standard TaqManTM Assays (Applied Biosystems/ThermoFisher Scientific, Foster City, CA) were used to assess the expression of 93 genes selected based on their selectivity and sensitivity to important hepatic receptors known to be modulated by environmental chemicals; importance in human hepatocyte functionality; and hepatotoxicity. […]
With `CCCCCCC(C=O)=Cc1ccccc1`, the compound was called inactive. `CN(C)CCCN(C)CCCN(C)C`: the compound was called inactive. `Nc1nc(Cl)nc2c1ncn2[C@H]1C[C@H](O)[C@@H](CO)O1`: the AC50 is 4.13 µM (active). For the compound `CC(C)(O)c1ccc(CNC(=O)c2cccnc2Oc2ccc(F)cc2)cc1`, the compound was called inactive. On the same count and under the same terms, in the case of `CC(C)c1cccc(C(C)C)c1` it was “inactive”; in that of `Cc1cc(Cc2ccc(N)c(C)c2)ccc1N`, “inactive”. As for `Cc1cc(SC2=C(O)C[C@@](CCc3ccc(N)cc3)(C(C)C)OC2=O)c(C(C)(C)C)cc1CO`, the compound was called inactive. `NCCOCCOCCN`: the result was inactive.

Turning to `O=[Si]=O`, the compound was classed as inactive.

On to `c1ccc2occc2c1`, for which the call was inactive. For the compound `CCc1cc(C2=C(C(=O)O)N(c3ccccc3C(F)(F)F)S(=O)(=O)c3ccccc32)cc2c1OCO2`, the result was inactive. On the same count and under the same terms, in the case of `CCOCCOCCO` it was “inactive”.

With `NC(=Nc1ccccc1)Nc1ccccc1`, the outcome was inactive.

As to `S=c1[nH]c2ccccc2s1`, the result was inactive. On to `CC(=O)OC1CC(C)OC(C)O1` (stereo not given), for which the compound was classed as inactive. On to `Oc1ccc(O)cc1`, for which the result was inactive. Take `CC(=O)CC(c1ccccc1)c1c(O)c2ccccc2oc1=O` (stereo not given): the compound was classed as inactive.

As for `O=NO`, the compound was classed as inactive.

Consider `CCN(CC)CCOc1ccc(C(=C(Cl)c2ccccc2)c2ccccc2)cc1`, for which the concentration at half-maximal activity (AC50) is 13.3 µM (active).

Take `O=C(O)c1[nH]n(-c2ccc(S(=O)(=O)O)cc2)c(=O)c1N=Nc1ccc(S(=O)(=O)O)cc1`: the outcome was inactive. With `Cc1cn([C@H]2C=C[C@@H](CO)O2)c(=O)[nH]c1=O`, the call was inactive.

With `CN(C)C(=O)NC1(c2ccccc2)CCN(CCC[C@]2(c3ccc(Cl)c(Cl)c3)CCCN(C(=O)c3ccccc3)C2)CC1`, the call was inactive. Consider `CCCCC(CC)CO` (stereo not given), for which the outcome was inactive. As for `CC(C)(C)c1ccccc1`, the compound was classed as inactive. In the case of `CCCCCCCCCCCCCCOS(=O)(=O)O`, the outcome was inactive. In the case of `CCCCCCC(CCCCCCCCCCC(=O)OCC(COC(C)=O)OC(C)=O)OC(C)=O` (stereo not given), the call was inactive. Take `O=C(O)CN(CC(=O)O)CC(=O)O`: the compound was called inactive.

With `CC(=O)S[C@H](C(=O)N[C@H]1Cc2ccccc2[C@H]2CCC[C@@H](C(=O)O)N2C1=O)C(C)C`, the compound was called inactive. On the same count and under the same terms, in the case of `CCCC(=O)O` it was “inactive”. With `CCc1nc(N)nc(N)c1-c1ccc(Cl)cc1`, the half-maximal activity concentration (AC50) is 18.6 µM (active). Turning to `CC(C)OC(=O)C(C)(C)Oc1ccc(C(=O)c2ccc(Cl)cc2)cc1`, the compound was called inactive. On to `C#CC(O)C(CC)CCCC` (stereo not given), for which the compound was called inactive.

Regarding `Cc1occc(=O)c1O`, the call was inactive.

In the case of `O=C1O[C@H]([C@H](O)CO)C(O)=C1O`, the call was inactive. Turning to `O=C1c2c(O)cccc2Cc2cccc(O)c21`, the result was inactive. `O=C1OC(c2ccc(O)cc2)(c2ccc(O)cc2)c2ccccc21`: the AC50 is 50 µM (active). Turning to `O=Cc1ccccc1C=O`, the outcome was inactive. In the case of `CC(=O)O`, the call was inactive.

`C=CCc1ccc(OC)c(OC)c1`: the result was inactive. For the compound `Cc1c(C)c2c(c(C)c1O)CCC(C)(COc1ccc(CC3SC(=O)NC3=O)cc1)O2` (stereo not given), the AC50 was 97.6 µM (active).

Source of the values: PubChem BioAssay (EPA / NIEHS).
